Over roughly 33,000 sequences, “E-score (-0.5 to 0.5)” has its median near -0.032; the highest 2% begin near 0.36. The list comes from a sample in which the highest values are over-represented; it also holds similar and randomly drawn sequences.
Biological target: T1, Sko1 (UniProt Q02100)
T1 sequence: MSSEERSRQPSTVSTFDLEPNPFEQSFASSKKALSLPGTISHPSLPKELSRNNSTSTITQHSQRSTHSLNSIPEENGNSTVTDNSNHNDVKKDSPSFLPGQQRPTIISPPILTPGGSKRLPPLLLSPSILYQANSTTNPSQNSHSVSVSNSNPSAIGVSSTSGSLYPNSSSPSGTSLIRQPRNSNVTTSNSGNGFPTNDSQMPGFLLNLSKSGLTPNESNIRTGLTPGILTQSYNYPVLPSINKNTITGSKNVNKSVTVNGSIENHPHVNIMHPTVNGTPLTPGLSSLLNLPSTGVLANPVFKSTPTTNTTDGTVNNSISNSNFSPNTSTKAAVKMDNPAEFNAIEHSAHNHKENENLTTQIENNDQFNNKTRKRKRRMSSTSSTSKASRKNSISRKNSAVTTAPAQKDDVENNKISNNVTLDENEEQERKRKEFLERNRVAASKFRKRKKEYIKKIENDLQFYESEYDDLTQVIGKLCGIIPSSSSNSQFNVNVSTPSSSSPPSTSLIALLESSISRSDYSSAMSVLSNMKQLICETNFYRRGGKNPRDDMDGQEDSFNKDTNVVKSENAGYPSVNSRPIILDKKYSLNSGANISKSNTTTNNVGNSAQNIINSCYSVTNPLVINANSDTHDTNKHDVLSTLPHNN
Test: PBM E-score (8-mer binding enrichment) (E-score (-0.5 to 0.5)); higher = stronger / more preferred TF binding
Conditions: protein concentration: 200 nM; construct: GST-full length
Experimental: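 Universal 'all 10-mer' protein binding microarrays (Agilent AMADID 015681) probed with GST-tagged S. cerevisiae TFs (full-length or DBD) made by in vitro transcription/translation (PURExpress), about 100-200 nM. Bound TF was detected with fluorescent anti-GST. Each ungapped 8-mer (which stands for itself and its reverse complement) is scored by the PBM enrichment score (E-score), a modified Wilcoxon-Mann-Whitney statistic from -0.5 to +0.5, computed with the Universal PBM Analysis Suite. Scale: above 0.35 generally sequence-specific binding.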

Row | Sequence | PBM E-score
1 | CGTCAATA | 0.359
2 | ACCGTCCG | -0.304
3 | ACGCAACT | 0.355
4 | ACGTAGTC | 0.425
5 | CCGTGGTA | -0.172
6 | AGTAATAG | 0.264
7 | CGTATTTC | 0.367
8 | ACGTGGAT | 0.398
9 | CGGAAGGA | -0.178
10 | ATGACATG | 0.357
11 | CCCGCAAA | -0.0244
12 | GGACTCGA | -0.342
13 | ACCCGCGG | -0.0735
14 | CTCCAACC | -0.0963
15 | ACGTAGAA | 0.434
16 | CCCTAGGC | -0.269
17 | GTGTCCAA | 0.142
18 | AACTTACC | -0.0258
19 | AAATCATA | 0.204
20 | AGTCGTCC | -0.114
21 | ACCAACAA | 0.147
22 | ACGTGGGG | 0.316
23 | CGTAGTAG | 0.309
24 | CGCCCGGA | -0.211
25 | CCGAACTC | -0.125

Row | Sequence | PBM E-score
26 | AAGACGAG | -0.189
27 | AGTAATCC | 0.0657
28 | ACGTAGCC | 0.388
29 | CGCGTATA | 0.244
30 | CGTCATTA | 0.487
31 | ATCCACTA | -0.0731
32 | CGAATACG | 0.406
33 | CGTGCTAC | 0.208
34 | ACGTGGAA | 0.311
35 | CTCAGCCC | -0.249
36 | ATTATGTG | 0.266
37 | ACAGAGCA | -0.0386
38 | GTGAATGA | 0.231
39 | CCCGTAGG | -0.194
40 | AATTACAC | 0.0946
41 | CGTCATAA | 0.487
42 | ATGTTCTA | 0.0474
43 | GGAACGTA | 0.289
44 | ACTTGTGG | -0.0685
45 | TGTCATAA | 0.325
46 | AGCTGACG | 0.347
47 | TACGGCTA | -0.0295
48 | CATGACGC | 0.465
49 | GTCATCAC | 0.368
50 | ACGTTAGC | 0.352

Row | Sequence | PBM E-score
51 | AACGAGTG | 0.0243
52 | CGTCAGAG | 0.429
53 | ACTTAGTG | 0.00172
54 | TCACGTCA | 0.484
55 | CATATGAC | 0.404
56 | GGTCAAAA | 0.096
57 | AGGTGAGG | -0.192
58 | AGTAGTCC | 0.0244
59 | CAGTGAGA | 0.0132
60 | TCGAGTCA | -0.00474
61 | GCACGTTA | 0.274
62 | CGTCATCC | 0.475
63 | TCTACTAA | 0.0947
64 | CTATGTCA | 0.338
65 | AACCGCAC | 0.0215
66 | CGCTGACG | 0.389
67 | AGTGACAA | 0.0709
68 | AGTATTAA | 0.261
69 | GATGACAC | 0.257
70 | TCATAGAA | 0.219
71 | ATTTCAAC | 0.0828
72 | ATGAAATG | -0.059
73 | GGATGCAC | -0.16
74 | AACGTCTA | 0.239
75 | GTACGTAC | 0.44

Row | Sequence | PBM E-score
76 | CCTACTTA | -0.00728
77 | ACGTGTCC | 0.318
78 | GCCGTAAA | 0.107
79 | CAAGAAGA | -0.0303
80 | GTAATGAA | 0.281
81 | AGGTCAAT | 0.0656
82 | ACGATAGT | 0.295
83 | AGAAGTGG | -0.19
84 | CCACTCAG | -0.212
85 | GGGACGCA | 0.0981
86 | AATGCCCA | -0.173
87 | ACCTAGCG | -0.0355
88 | ACACCTAC | -0.0103
89 | AACGACGT | 0.411
90 | AAGGATCC | -0.254
91 | ACTAGATC | -0.0827
92 | ACGTAACG | 0.469
93 | ATCATCAC | 0.334
94 | ACGTAGGG | 0.425
95 | ACGTACAC | 0.444
96 | CGTCACTA | 0.445
97 | CCTGCGTA | 0.315
98 | AGTGATGA | 0.21
99 | CATTTACC | 0.129
100 | AACCACGT | 0.371

Row | Sequence | PBM E-score
101 | AATACGAG | 0.244
102 | CGGTTCTC | -0.0999
103 | ATGGGCAA | -0.138
104 | CAAAAATC | 0.131
105 | CACGTCAA | 0.426
106 | ACACTAAT | 0.119
107 | ACGAGACT | 0.0545
108 | ACGTTTAA | 0.406
109 | ACACGTAA | 0.472
110 | AATCATAC | 0.253
111 | ACTACGAC | 0.181
112 | AATACGCT | 0.186
113 | TAGTTCAA | 0.0959
114 | AACTCACC | -0.0504
115 | ACGTATCA | 0.438
116 | CATATGAG | -0.0409
117 | CGGTCATA | 0.0986
118 | CACGTTTA | 0.321
119 | CCCAATAC | 0.0194
120 | ACTGCGTA | 0.343
121 | AATAATCT | 0.125
122 | ACATATGT | 0.29
123 | GTGATGAA | 0.111
124 | ATGTCCAA | 0.0296
125 | AATAACGC | 0.106

Row | Sequence | PBM E-score
126 | GTTTTCTA | 0.201
127 | CGCGACGA | 0.125
128 | AGTAATTC | 0.169
129 | GGTCATGA | 0.111
130 | CACTTACA | 0.164
131 | CGTACTCC | 0.201
132 | CCTCATTC | -0.0556
133 | AGGTACTC | -0.109
134 | GCCTGTCA | -0.157
135 | GCGCGTAA | 0.336
136 | ATCATACA | 0.257
137 | ACGTCAAG | 0.444
138 | CAATGCCG | -0.128
139 | AGGACATC | -0.0352
140 | AAGTAATG | 0.0878
141 | AAGAGAAC | 0.0447
142 | TGCGTACA | 0.36
143 | GTGCGTTA | 0.259
144 | CGATGCAC | -0.0249
145 | ATTTATAG | 0.158
146 | TTCGTAAA | 0.32
147 | AATAGCCA | 0.204
148 | AAGTAAAT | 0.139
149 | AAAGACGG | -0.111
150 | ACTGCACA | -0.0526

Row | Sequence | PBM E-score
151 | CAACGTCG | 0.222
152 | ACGTTGTG | 0.311
153 | GACGTAGC | 0.436
154 | TGAAGACA | 0.0964
155 | AAGTTTTA | 0.142
156 | GTTACGGA | 0.0875
157 | AGCCCAGG | -0.331
158 | AAGGTAGT | -0.172
159 | CGGCCTAG | -0.324
160 | ACGGAGCA | -0.116
161 | AGAGAGGC | -0.353
162 | ACTCGCCT | -0.196
163 | ACATTCTA | 0.293
164 | ATAATGAC | 0.378
165 | CACGTGGA | 0.315
166 | AGTCACGA | 0.103
167 | CGTGCGGC | 0.00261
168 | GCGTATCA | 0.131
169 | AACAGTGG | -0.244
170 | AACTTACA | 0.0844
171 | GAACACAC | -0.0651
172 | CCGACGTA | 0.415
173 | CACGATCG | 0.0307
174 | CCGTGACA | -0.14
175 | AGCGTATC | -0.0128

Row | Sequence | PBM E-score
176 | CGGCGTCA | 0.241
177 | CTTGACGC | 0.262
178 | ATGCAAAA | 0.116
179 | GCCTACAA | -0.169
180 | CTACGTAA | 0.489
181 | GGATGAAA | 0.033
182 | ATGATGTC | 0.446
183 | CTGACGAA | 0.373
184 | CGGTAGCC | 0.0295
185 | CGCTTAAA | 0.0298
186 | CCACACTC | 0.00961
187 | ATACGTAG | 0.471
188 | AAGAAGTG | -0.0945
189 | GACACTTA | -0.00276
190 | ATTACGCA | 0.47
191 | GTACGCGA | 0.277
192 | CGTAAGCC | 0.203
193 | GCCAGTGA | -0.0654
194 | CAATTACC | 0.156
195 | AATGTCGA | 0.217
196 | AATTTCAG | 0.0849
197 | CCCTCATC | -0.29
198 | ACACACGA | 0.213
199 | AGATGACA | 0.256
200 | ATACGGAA | 0.141

Row | Sequence | PBM E-score
201 | ACGTGCGC | 0.381
202 | CACGCAAG | 0.3
203 | CGATTACG | 0.448
204 | TATGACGA | 0.475
205 | AAATGACG | 0.481
206 | ACGACGTA | 0.446
207 | CGTATTAA | 0.362
208 | AAGTACCT | -0.0422
209 | GACTGGCC | -0.338
210 | AGATCGAA | 0.0696
211 | ACTCACGC | 0.14
212 | CGCACGTA | 0.408
213 | CTACGCAC | 0.315
214 | GACGCAAA | 0.347
215 | AACGCACG | 0.31
216 | AGCACGAG | -0.0498
217 | TATGACAA | 0.21
218 | AGTTGTGA | 0.0903
219 | GATGCGTA | 0.272

Reference: the supplement of paper PMC3334620
